Insulin prom inh – inhibitors of insulin promoter-driven GFP, primary screen, imaging, TRM-6 cells (human fetal islet line), eGFP reporter, cell count | reporter expression induced with tamoxifen | AID 1273, 2008 | inhibition, % at 2 µM | actives 0.9% (n = 130,000);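 active = inhibition above the mean plus 3 SD, with well images judged a real hit on visual review, cut at about 60% in these data, passing the limit was not always enough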
Ins promoter up – insulin promoter activators in MIN6 cells, imaging, high-content screening, mouse beta cells; MIN6 insulin promoter-GFP reporter; stronger effect = higher value; z-score at 5 µM; actives 0.3% (n = 190,000); AID 1625, 2009;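 active = z-score above 3 at 5 µM with at least 500 cells counted in the well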
Lmaj promast – Leishmania major promastigote growth inhibition, primary screen | actives 9% (n = 200,000) | inhibition, % at 10 µM | Leishmania major promastigotes, resazurin fluorescence viability; in the data active = inhibition above about 50%;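 also: promastigotes grown with compound for 44 hours at 28 °C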
Autophagy HCS – autophagy modulators in MEF cells, primary screen, imaging, high-content, MEF GFP-LC3; MEF GFP-LC3 puncta imaging; test concentration mostly 10 µM; calls only at 10 µM (by protocol); actives 0.98% (n = 190,000); AID 463193, 2010;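 active = percentage of spot-positive cells more than 3 SD above its plate mean, without a fluorescence outlier flag or 80% toxicity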;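 also: spot-positive cell cutoff set from DMSO-treated cells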
WT yeast gro inh – growth inhibition of WT strain, primary screen, mitochondrial fusion inhibitor project, WT and mutant strains, chemical genetic. inhibition, % at 10 µM. actives 2.1% (n = 190,000). mitochondrial fusion phenotypic screen; in the data active = inhibition above about 58%; tested in S. cerevisiae
Active calls of the source: *. Hits are enriched below; roughly 11% of the tested compounds scored in any of these assays.

Results for CCOc1ccc(-c2ccc(SC)nn2)cc1 ?
Ins promoter up: 1.67; Lmaj promast: -0.1; Autophagy HCS: inactive; WT yeast gro inh: 67.7*

How did Cn1ccnc1SCC(=O)c1ccc(Br)cc1 do in these assays?
Ins promoter up: 0.06; Lmaj promast: -2.9; Autophagy HCS: inactive; WT yeast gro inh: 67.1*

What do the screens show for `COc1cccc(N2CCN(C3C4CC5CC(C4)CC3C5)CC2)c1` (stereo not drawn)?
Insulin prom inh: -28.6; Ins promoter up: -0.41; Lmaj promast: 2.5; Autophagy HCS: inactive; WT yeast gro inh: 7.7

How did CCn1nc(C)c(CN2CCCC(C(=O)c3cccc(OC(C)C)c3)C2)c1C (stereo not drawn) do in these assays?
Insulin prom inh: 8.7; Ins promoter up: -0.97; Lmaj promast: 86.2*; Autophagy HCS: inactive; WT yeast gro inh: 3.0

What do the screens show for `Cc1ccc(S(=O)(=O)N2CCN(C(=O)CN3CCc4ccccc4C3)CC2)cc1`?
Insulin prom inh: -35.7; Ins promoter up: 2.23; Lmaj promast: 87.5*; Autophagy HCS: inactive; WT yeast gro inh: -3.2

What do the screens show for `O=C(Nc1nc(-c2ccc3c(c2)OCCO3)cs1)C1CCCC1`?
Ins promoter up: -0.74; Lmaj promast: 29.3; Autophagy HCS: inactive; WT yeast gro inh: 26.3

What do the screens show for `CCCCOc1ccc(CSCCNC(=S)Nc2ccccc2)cc1`?
Ins promoter up: -1.31; Lmaj promast: 25.2; Autophagy HCS: inactive; WT yeast gro inh: 52.5

How did CCCOc1ccc(/C=N/NC(=O)C2CCCN2S(=O)(=O)c2ccc(Cl)cc2)cc1 (stereo not drawn) do in these assays?
Insulin prom inh: -8.1; Ins promoter up: 0.1; Lmaj promast: 59.4*; Autophagy HCS: inactive; WT yeast gro inh: -4.2

Results for CCOC(=O)c1sc(-c2ccc(Br)cc2)cc1N ?
Insulin prom inh: 4.7; Ins promoter up: -0.54; Lmaj promast: 9.2; Autophagy HCS: inactive; WT yeast gro inh: 6.0

What do the screens show for `Cc1ccc(-c2nnc(CCC(=O)NCc3csc(C)n3)o2)s1`?
Ins promoter up: -0.3

What do the screens show for `COCCN(CCOC)S(=O)(=O)c1ccc(C(=O)Nc2nnc(COC)o2)cc1`?
Ins promoter up: 0.03; Lmaj promast: -11.3; Autophagy HCS: inactive; WT yeast gro inh: -5.6

Results for CN(Cc1cc(=O)n2ccsc2n1)c1ccccc1 ?
Lmaj promast: 3.4; Autophagy HCS: inactive; WT yeast gro inh: -6.3

Results for Cc1cc(C)nc(SCC(=O)N/N=C\C(Br)=C\c2ccccc2)n1 ?
Lmaj promast: -2.5; Autophagy HCS: inactive; WT yeast gro inh: 0.8

What do the screens show for `Cn1c(=O)c2c(ncn2Cc2ccc(Cl)cc2)n(C)c1=O`?
Lmaj promast: -0.6; Autophagy HCS: inactive; WT yeast gro inh: 6.4

What do the screens show for `O=C(COC(=O)c1ccccc1[N+](=O)[O-])c1ccc(C2CCCCC2)cc1`?
Insulin prom inh: -11.5; Ins promoter up: -2.44; Lmaj promast: -3.3; Autophagy HCS: inactive; WT yeast gro inh: 59.7*

How did Cc1ccc(S(=O)(=O)Nc2ccc(-c3nc4cc(NS(=O)(=O)c5ccc(C)cc5)ccc4o3)cc2)cc1 do in these assays?
Insulin prom inh: -11.4; Ins promoter up: -0.82; Lmaj promast: 98.5*; Autophagy HCS: inactive; WT yeast gro inh: -4.2

What do the screens show for `O=C(CCc1nnc(Cc2c[nH]c3ccccc23)o1)NCC1CC12CCCCC2` (stereo not drawn)?
Ins promoter up: 0.22; Lmaj promast: -0.5; Autophagy HCS: inactive; WT yeast gro inh: 0.4

Results for CCc1ccc(C(O)(c2ccccc2OC)C(CN2CCOCC2)c2ccccc2)cc1 (stereo not drawn) ?
Insulin prom inh: -27.8; Ins promoter up: -3.08; Lmaj promast: 34.3; Autophagy HCS: inactive; WT yeast gro inh: 76.9*

Results for CC1CCN(c2ccc(C(=O)N3CCOCC3)cc2[N+](=O)[O-])CC1 ?
Insulin prom inh: -10.0; Lmaj promast: -7.3; Autophagy HCS: inactive; WT yeast gro inh: 26.2

What do the screens show for `COc1ccc(C(=O)c2ccc(OC)c(N)c2)cc1N`?
Insulin prom inh: -76.6; Ins promoter up: 0.7; Lmaj promast: 5.5; Autophagy HCS: active; WT yeast gro inh: 8.2

Results for CCC(CC)NC(=O)c1cccc(Br)c1 ?
Insulin prom inh: 88.2*; Ins promoter up: -0.44; Lmaj promast: 5.6; Autophagy HCS: inactive; WT yeast gro inh: 2.0

How did CN(C)C(CNC(=S)Nc1ccccc1Cl)c1cccnc1 (stereo not drawn) do in these assays?
Ins promoter up: -0.49; Lmaj promast: 3.6; Autophagy HCS: inactive; WT yeast gro inh: 13.5

Results for Cc1ccccc1NC(=S)NC(C)C(c1cccs1)N1CCOCC1 (stereo not drawn) ?
Insulin prom inh: -17.1; Ins promoter up: 0.55; Lmaj promast: 4.9; Autophagy HCS: inactive; WT yeast gro inh: 4.2

What do the screens show for `O=C(CCCN1C(=O)/C(=C/c2ccccc2Cl)SC1=S)NNC(=O)c1ccccc1Cl`?
Ins promoter up: 0.13; Lmaj promast: 66.9*; Autophagy HCS: inactive; WT yeast gro inh: -6.7

Results for Cc1ccc(NC(=O)C2(c3ccccc3)CCOCC2)c([N+](=O)[O-])c1 ?
Insulin prom inh: -10.0; Ins promoter up: -0.11; Lmaj promast: -5.5; Autophagy HCS: inactive; WT yeast gro inh: 1.7

How did O=C(NC1CCCC1)C1c2ccccc2C(=O)N1CCCN1CCOCC1 (stereo not drawn) do in these assays?
Insulin prom inh: 60.0*; Ins promoter up: -0.07; Lmaj promast: -8.5; Autophagy HCS: inactive; WT yeast gro inh: -11.3

Results for Cc1ccc(CCN=c2c([N+](=O)[O-])nn(-c3ccccc3)n2O)cc1 ?
Ins promoter up: -0.17; Lmaj promast: 46.7; Autophagy HCS: inactive; WT yeast gro inh: -6.4

What do the screens show for `CCc1cc(C(=O)Nc2cc(S(=O)(=O)N(C)C)ccc2C)sc1C`?
Ins promoter up: -0.56; Lmaj promast: 98.8*; Autophagy HCS: inactive; WT yeast gro inh: -15.9

Results for Cc1ccc(C(=O)Nc2cccc([N+](=O)[O-])c2)cc1S(=O)(=O)Nc1ccc(NC(=O)c2ccccc2)cc1 ?
Insulin prom inh: 35.7; Ins promoter up: 0; Lmaj promast: 62.3*; Autophagy HCS: inactive; WT yeast gro inh: -11.1

What do the screens show for `CCOc1nc(OCC)c2cnn(C)c2n1`?
Ins promoter up: -0.42

Results for Cc1cccc(NC(NC(=O)c2ccccc2[N+](=O)[O-])C(Cl)(Cl)Cl)c1 (stereo not drawn) ?
Insulin prom inh: 20.0; Lmaj promast: 2.5; Autophagy HCS: inactive; WT yeast gro inh: 7.3

How did CCn1ncc([N+](=O)[O-])c1C(=O)Nc1cc(C)on1 do in these assays?
Insulin prom inh: 13.8; Ins promoter up: 0.54; Lmaj promast: 92.4*; Autophagy HCS: inactive; WT yeast gro inh: -5.7

How did C/C(=N\Nc1ccc2nncn2n1)c1ccc(Br)s1 do in these assays?
Ins promoter up: -0.4

How did S=C1COC(c2ccccc2)N1c1ccccc1 (stereo not drawn) do in these assays?
Insulin prom inh: -125.0; Ins promoter up: -0.11; Lmaj promast: -2.7; Autophagy HCS: inactive; WT yeast gro inh: -3.6

How did CC(C)Cc1nc(SCc2cccnc2)c2c(=O)n(C)c(=O)n(C)c2n1 do in these assays?
Insulin prom inh: -75.0; Ins promoter up: -0.47; Lmaj promast: 96.0*; Autophagy HCS: inactive; WT yeast gro inh: 31.7

What do the screens show for `NS(=O)(=O)c1ccc(NC(=O)COC(=O)c2ccc([N+](=O)[O-])s2)cc1`?
Ins promoter up: 0.27
